From article PMC5540273 (PLoS ONE, 2017)

Legend:
Conditions in all cases: concentration: 1 μM,replicates: in singlicate; n = 1
PIK3C2G = system: PIK3C2G
PIK3CA = system: PIK3CA
PIK3CB = system: PIK3CB
PIK3CD = system: PIK3CD
PIK3CG = system: PIK3CG
PIK4CB = system: T1, PIK4CB
T1 construct: gene PI4KB

PIKFYVE = system: PIKFYVE
PIM1 = system: PIM1
PIM2 = system: PIM2
PIM3 = system: PIM3
PIP5K1A = system: PIP5K1A
PIP5K1C = system: PIP5K1C
PIP5K2B = system: PIP5K2B
PIP5K2C = system: T2, PIP5K2C
T2 construct: gene PIP4K2C

PKAC-alpha = system: T3, PKAC-alpha
T3 construct: gene PRKACA

PKAC-beta = system: T4, PKAC-beta
T4 construct: gene PRKACB

PKMYT1 = system: PKMYT1
PKN1 = system: PKN1
PKN2 = system: PKN2
PLK1 = system: PLK1
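Further: KINOMEscan kinase panel screen.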

SMILES | %Inh (PIK3C2G) [%] | %Inh (PIK3CA) [%] | %Inh (PIK3CB) [%] | %Inh (PIK3CD) [%] | %Inh (PIK3CG) [%] | %Inh (PIK4CB) [%] | %Inh (PIKFYVE) [%] | %Inh (PIM1) [%] | %Inh (PIM2) [%] | %Inh (PIM3) [%] | %Inh (PIP5K1A) [%] | %Inh (PIP5K1C) [%] | %Inh (PIP5K2B) [%] | %Inh (PIP5K2C) [%] | %Inh (PKAC-alpha) [%] | %Inh (PKAC-beta) [%] | %Inh (PKMYT1) [%] | %Inh (PKN1) [%] | %Inh (PKN2) [%] | %Inh (PLK1) [%]
Cc1ccc2c(-c3ccncc3)c(-c3ccc(F)cc3)nn2c1.Cl [GW461484] | 0 | 0 | 25 | 0 | 1 | 0 | 0 | 0 | 0 | 16 | 24 | 24 | 31 | 10 | 18 | 22 | 0 | 0 | 8 | 0
Cc1occc1-c1nc(N)c(OC[C@@H](N)Cc2c[nH]c3ccccc23)cc1-c1cc2c(C)n[nH]c2cn1 [GSK1660450] | 7 | 0 | 0 | 10 | 0 | 0 | 0 | 97.3 | 99.2 | 97.7 | 65 | 42 | 11 | 0 | 99.9 | 99.3 | 24 | 63 | 22 | 57
Cl.Cl.NC[C@H](CC1CCCCC1)NC(=O)c1cc(Br)c(-c2ccnc3[nH]ccc23)s1 [GSK1581427] | 0 | 0 | 0 | 0 | 0 | 1 | 0 | 1 | 0 | 0 | 63 | 35 | 89 | 36 | 99.5 | 99.6 | 0 | 31 | 82 | 0
C=CC(=O)Nc1cc2c(Nc3ccc(F)c(Cl)c3)ncnc2cc1OCCCN1CCOCC1 [GW781483] | 0 | 0 | 60 | 0 | 42 | 21 | 20 | 2 | 0 | 0 | 18 | 0 | 0 | 27 | 11 | 10 | 20 | 18 | 0 | 0
CC(C)N1C(=O)Cc2cc(Nc3ncc(C(F)(F)F)c(NCc4cccc(S(C)(=O)=O)c4)n3)ccc21 | 28 | 6 | 29 | 0 | 5 | 28 | 27 | 5 | 0 | 9 | 34 | 0 | 57 | 52 | 0 | 0 | 15 | 24 | 7 | 28
CCN(CC)CCCCNc1ncc2cc(-c3c(Cl)cccc3Cl)c(NC(=O)NC(C)(C)C)nc2n1 | 6 | 8 | 91.6 | 15 | 2 | 0 | 21 | 0 | 13 | 0 | 0 | 0 | 0 | 3 | 11 | 0 | 0 | 0 | 4 | 0
Cl.Cl.Nc1nc(-c2ccc3c(N)n[nH]c3c2)cc(N2CCCC(NC(=O)c3ccccc3)C2)n1 (stereo not shown) [GSK2286775] | 43 | 14 | 0 | 2 | 4 | 27 | 6 | 25 | 0 | 25 | 56 | 55 | 38 | 25 | 0 | 0 | 5 | 41 | 0 | 0
Cc1cc2cn[nH]c2cc1-c1cccc2c(N)c(C(N)=O)nnc12 | 13 | 0 | 0 | 46 | 0 | 26 | 0 | 0 | 0 | 0 | 16 | 0 | 0 | 10 | 1 | 0 | 0 | 0 | 0 | 15
